An excerpt weighted towards active compounds, which were near 1.7% of everything screened.
GLP1R inv ag: qHTS of GLP-1 Receptor Inverse Agonists (Inhibition Mode); hit rate 1.6% among 410,000; HEK293 GLP-1R CRE-luciferase, luminescence, 24 h; GLP-1R form is constitutively active; Glucagon-like peptide 1 receptor (Homo sapiens), P43220; Potency, µM (doses to about 38.3 µM), without a hit: at the top dose activity change, negative = inhibition, actives largely listed as inhibitors; also: % is scaled to controls: 0 for no effect and ±100 for the full control effect; nearly all actives have a fitted effect of over 55% in size
Target sequence (P43220 whole entry, looked up): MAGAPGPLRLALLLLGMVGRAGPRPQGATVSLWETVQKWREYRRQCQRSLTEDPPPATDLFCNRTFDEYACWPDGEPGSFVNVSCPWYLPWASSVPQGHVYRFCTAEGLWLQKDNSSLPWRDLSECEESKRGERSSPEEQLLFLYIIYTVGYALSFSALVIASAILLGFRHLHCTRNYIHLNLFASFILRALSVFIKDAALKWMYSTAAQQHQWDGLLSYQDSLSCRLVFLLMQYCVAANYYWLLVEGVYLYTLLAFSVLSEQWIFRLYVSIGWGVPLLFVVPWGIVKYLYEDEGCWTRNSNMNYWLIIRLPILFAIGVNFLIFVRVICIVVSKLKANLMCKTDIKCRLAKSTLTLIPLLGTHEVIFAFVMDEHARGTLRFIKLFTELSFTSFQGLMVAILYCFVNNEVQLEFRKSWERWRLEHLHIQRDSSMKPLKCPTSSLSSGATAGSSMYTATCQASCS
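Inverse agonists were sought by their lowering of basal cAMP reporter luciferase output in HEK293 cells stably carrying constitutively active human GLP-1R, after 24 h compound treatment.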
GLP1R ag: qHTS of GLP-1 Receptor Agonists | HEK293 GLP-1R CRE-luciferase, luminescence, 4-6 h; cells express a hypersensitive GLP-1R form | Potency, µM (top dose mostly 45.6 µM), inactives show at the highest dose activation, usual class: activators | hit rate 0.007% among 380,000 | AID 624172, 2012; also: % of control where 0% means no effect
HEK293 tox: qHTS of GLP-1 Receptor Inverse Agonists: Cytotox Screen; AID 624418, 2012; hit rate 0.13% among 410,000; HEK293 cAMP-luciferase reporter cells, luminescence, 24 h; Potency, µM (doses to about 38.3 µM), for inactives: top-dose activity change, negative = inhibition, usual class: inhibitors;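 also: loss of luciferase light is scored as toxicity; % is scaled to controls: 0 for no effect and ±100 for the full control effect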
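To flag toxic compounds, the library was rerun on cells for 24 hr at 37 deg C and 5% CO2. Viability-linked luminescence was captured 12 min after adding luciferase detection reagent.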
Numbers without * were called inactive; ? = inconclusive; · = no result given; [ ] = dose if it differs, or a comment. Calls follow the shape of the dose curve; as a rule, active = well fitted curve in the direction sought with a large enough effect; inconclusive = small, poorly fitted or top-dose-only effect, or another doubt; inactive = no such curve, though single readings can be large; an effect the other way counts as inactive or inconclusive. Potency is read from the fitted curve at half-maximal effect.

SMILES	GLP1R inv ag	GLP1R ag	HEK293 tox
Cc1nc2ccccc2c(=O)n1NC(=O)c1ccc([N+](=O)[O-])cc1	22%[7.66 µM]	1%	4%[7.66 µM]
COCCCNc1ccn2nc(-c3cccc(Cl)c3)cc2n1	?	4%	-4%
O=C(NNC1=C(C(=O)C(F)(F)F)CCC1)c1ccc(Cl)cc1	0%	1%	-25%
Cc1cc(N/N=C/c2cccc([N+](=O)[O-])c2)nc(-n2nc(C)cc2C)n1	?	13%	?
ON=C1c2cc(OCCN3CCCCC3)ccc2-c2ccc(OCCN3CCCCC3)cc21	13µM*	-22%	3.5µM*
Cc1cc(C(=O)CSc2nc(N)cc(=O)[nH]2)c(C)n1CC1CCCO1 (stereo not drawn)	9%	12%	0%
CCN(CC)C(=O)Cn1cc(C(=O)C(=O)N(CC)C2CCCCC2)c2ccccc21	13%	-4%	-21%
CC(C)N(CCNCC(O)COc1ccc(C(C)(C)c2ccccc2)cc1)C(C)C (stereo not drawn)	4µM*	9%	?
CC1(C(=O)Nc2ccc3c(c2)OCO3)CCN1Cc1csc2ccccc12 (stereo not drawn)	?	-1%	3%
COCCCn1c(=O)c2sccc2n2c(CCCC(=O)Nc3ccc(F)c(F)c3)nnc12	10%	·	-6%
CCc1ccc(NC(=S)NC2CC3CCCC(C2)N3Cc2ccccc2)cc1 (stereo not drawn)	?	8%	?
O=C(Nc1ccc(F)c(F)c1)c1cc(S(=O)(=O)NC2CCCC2)ccc1F	10µM*	·	-3%
COc1ccc(Cn2ccnc2SCC(=O)Nc2ccc(C)cc2C)cc1	-25%	·	-11%
COc1ccc(CN(C(=O)Nc2ccc(C)c(F)c2)C2CCN(C(C)=O)CC2)cc1	0%	·	-5%
COc1ccc(CNc2oc(COc3cccc(C)c3)nc2C#N)cc1	?	·	7%
C/C(=N\NC(=S)NCc1ccccc1)c1cccc(Br)c1	8.9µM*	27%	?
COc1ccc(N2CCN(C(=O)CN3c4cccc5cccc(c45)S3(=O)=O)CC2)cc1	6%	1%	2%
Cc1cccc(C)c1OCC(=O)OC/C(O)=C(\C#N)c1nc2ccccc2[nH]1	?	-29%	?
CCCCCCCCC[n+]1cccc2c3ccccc3ccc21	10µM*	-13%	?
CCOc1ccccc1C(=O)NCC(=O)NNC(=O)c1cccs1	1%	-1%	4%
CCC(C)c1ccc(OCc2ccc(C(=O)O)o2)cc1 (stereo not drawn)	2µM*	-8%	-2%
CC1CN(c2ncnc3c2c(-c2ccccc2)cn3-c2ccc(F)cc2)CC(C)O1 (stereo not drawn)	4µM*	12%	6%
Cc1ccc2c(c1)C(=O)C(=O)N2Cc1ccc(C(F)(F)F)cc1	-20%	-7%	1%
COc1ccc(C(C(=O)Nc2ccc(F)cc2)N2CCN(c3cccc(C(F)(F)F)n3)CC2)cc1 (stereo not drawn)	?	·	-15%
COc1ccc(OC)c(-c2csc(NC(=O)Cc3ccc(F)cc3)n2)c1	?	26%	-6%
SMILES	GLP1R inv ag	GLP1R ag	HEK293 tox
CN(C)CCCNC(=O)c1ccc(-c2nc(-c3ccc(Cl)cc3)cs2)cc1	6.3µM*	-5%	?
Cc1cccc(C)c1OCC(=O)Nc1oc(-c2ccccc2)c(-c2ccccc2)c1C#N	10µM*	-17%	?
Cc1ccc2c(c1)N(CCC(=O)NCCCN1CCCC1)C(=O)C(C)O2 (stereo not drawn)	-3%	16%	-2%
CC(C)(C)c1ccc(C(=O)NCC(=O)OCc2cc(=O)n3nc(C4CC4)sc3n2)cc1	11%	·	0%
COc1ccc(-c2nc3ccccc3n3c(-c4ccccc4)c4c(=O)n(C)c(=O)n(C)c4c23)cc1OC	5%	·	2%
CC(=O)Oc1cc2c(s1)CCN(C(C(=O)C1CC1)c1ccccc1F)C2 (stereo not drawn)	·	5%	·
Cc1cccc(C)c1NC(=O)Cn1c(=O)n(CCC(=O)NCc2ccccc2Cl)c(=O)c2sccc21	-5%	·	-1%
Cc1onc(-c2ccccc2)c1C(=O)OCC(=O)Nc1cccc(Cl)c1	?	-4%	-5%

Assay outcomes: PubChem BioAssay, National Center for Advancing Translational Sciences (NCATS)
